Only some compounds are listed: those with a hit (about 10% of all), similar ones and a draw of the others.
CCT modulator = changes cytosolic chaperonin activity | purified chaperonin ATPase assay, HTRF ADP detection, 30 min | activity change, % (no concentration beside the values), hits read low | 360,000 compounds, 0.3% hits | AID 651819; in the data active means activity change below about -30%
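Enzyme 40 or 20 nM (batch-dependent) in Tris pH 7.4/KCl/MgCl2/DTT; cpd 76 uM single point; ATP 10 uM; 30 min 37 °C; Transcreener ADP HTRF detection, 30 min RT; ratio 665/615.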
Mm-Cpn inhibitor = blocks the Methanococcus maripaludis chaperonin Mm-Cpn; Potency, µM (top dose mostly 76.9 µM), inactives show at the highest dose activity, negative = inhibition, most hits filed as inhibitors; purified Mm-Cpn ATPase, ADP Transcreener TR-FRET; 330,000 compounds, 0.031% hits; further: potency means the concentration at half of the fitted maximal effect; nearly all actives have a fitted effect of over 80% in size
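Measured: ADP formation by purified Mm-CPN. Conditions: 25 nM protein, 10 uM ATP, Tris pH 7.4 with Mg2+, K+ and DTT, 37°C for 30 min. Detection: Transcreener HTRF after 30 min at room temperature.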
PLK1 PBD inh = inhibitors of human PLK1 polo-box domain binding; Potency, µM, without a hit: max response, negative = inhibition, most hits filed as inhibitors; 360,000 compounds, 2.8% hits; P53350; Plk1 PBD binding of FITC phosphopeptide, fluorescence polarization; further: potency means the concentration at half of the fitted maximal effect; series mostly up to about 57 µM; nearly all actives have a fitted effect of over 65% in size
Sfp PPTase inh = blocks B. subtilis Sfp PPTase activity. Biochemical Sfp PPTase activity, qHTS. Potency, µM, inactives show largest response in the series, negative = inhibition, hits mostly inhibitors. 310,000 compounds, 3.5% hits. AID 1490;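 further: the enzyme is Sfp with the accession as filed and its product quenches rhodamine fluorescence; potency means the concentration at half of the fitted maximal effect; 0% = enzyme reaction without inhibitor and -100% = no enzyme wells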
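Sfp 15 nM + cpd, 15 min RT; start w/ rhodamine-CoA 5 uM, BHQ-2-YbbR 12.5 uM (final); 50 mM Hepes pH 7.6, 10 mM MgCl2, 0.01% NP-40, 0.01% BSA; read 525/598 nm at 0 and 30 min.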
G9a inh = G9a (human) methyltransferase inhibition; AID 504332; G9a H3K9 monomethylation, AlphaScreen, 2 h; Q96KQ7; 350,000 compounds, 8.8% hits; Potency, µM (titrated, usually from 102 µM), for inactives: at the top dose activity, negative = inhibition, actives largely listed as inhibitors; further: potency means the concentration at half of the fitted maximal effect; nearly all actives have a fitted effect of over 75% in size
Target sequence (Q96KQ7 913-1193 limits assumed): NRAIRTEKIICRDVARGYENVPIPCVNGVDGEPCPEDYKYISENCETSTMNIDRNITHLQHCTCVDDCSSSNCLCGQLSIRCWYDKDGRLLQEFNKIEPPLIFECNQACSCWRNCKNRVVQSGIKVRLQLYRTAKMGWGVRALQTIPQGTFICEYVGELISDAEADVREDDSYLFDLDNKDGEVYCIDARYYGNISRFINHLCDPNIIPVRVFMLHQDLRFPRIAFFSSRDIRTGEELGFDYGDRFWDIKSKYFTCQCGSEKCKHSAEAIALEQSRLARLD
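Enzyme 20 nM + cpd, 15 min RT; add b-H3K9 pep 500 nM / SAM 20 uM; 2 h RT; anti-H3K9me1 Ab 0.5 ug/mL + SA donor / anti-rabbit acceptor beads 20 ug/mL each, 10 min; AlphaScreen read.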
VDR inhibitor = vitamin D3 receptor (human) inhibition; VDR-SRC2-3 peptide fluorescence polarization, 2 h; 400,000 compounds, 0.93% hits; P11473; Potency, µM, without a hit: max response, negative = inhibition, hits mostly inhibitors; further: potency means the concentration at half of the fitted maximal effect
Target sequence (P11473 whole entry, looked up): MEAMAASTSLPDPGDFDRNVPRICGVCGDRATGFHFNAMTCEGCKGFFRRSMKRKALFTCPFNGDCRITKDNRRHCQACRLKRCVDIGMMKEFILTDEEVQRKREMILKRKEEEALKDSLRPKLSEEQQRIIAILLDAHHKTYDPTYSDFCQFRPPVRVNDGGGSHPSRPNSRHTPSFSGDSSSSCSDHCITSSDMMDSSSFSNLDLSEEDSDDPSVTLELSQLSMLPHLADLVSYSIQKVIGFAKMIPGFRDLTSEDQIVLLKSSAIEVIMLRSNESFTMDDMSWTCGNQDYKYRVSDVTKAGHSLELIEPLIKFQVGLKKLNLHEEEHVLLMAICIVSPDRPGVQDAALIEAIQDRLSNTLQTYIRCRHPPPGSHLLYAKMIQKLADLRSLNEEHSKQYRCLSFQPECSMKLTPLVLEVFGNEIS
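Inhibition of the VDR/SRC2-3 peptide interaction is quantified by fluorescence polarization. Compounds (23 nl, pintool) incubate with the reagents for 2 hours at ambient room temperature.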
An asterisk follows results filed as active; ? = inconclusive; . = no result given; [ ] = dose if it differs, or a comment. Unless noted, the call rests on the fitted dose curve; in most records, active means well fitted curve in the direction sought with a large enough effect; inconclusive means small, poorly fitted or top-dose-only effect, or another doubt; inactive means no such curve, though single readings can be large; an effect the other way counts as inactive or inconclusive. Unless noted, on the % scale 0 is the no-effect control and ±100 the full control effect.

SMILES	CCT modulator	Mm-Cpn inhibitor	PLK1 PBD inh	Sfp PPTase inh	G9a inh	VDR inhibitor
O=C1C(=O)N(CCN2CCOCC2)C(c2ccccc2F)/C1=C(\O)c1ccc(S(=O)(=O)N2CCOCC2)cc1 (stereo not given)	-3	0%	-15%	-3%	50µM*	-22%
CC(C)OC(=O)CN1C(=O)S/C(=C/c2ccc(N3CCCCC3)o2)C1=O	1	0%	33%	8.9µM*	?	-84%
CCOC(=O)c1cc(S(=O)(=O)N2CCN(c3cccc(C)c3C)CC2)[nH]n1	.	.	.	.	10µM*	9%
COc1cccc(NC(=S)NC(=O)c2cccnc2)c1	-3	1%	0%	-27%	7.9µM*	-8%
Cc1c(CNC(C)CCc2ccccc2)c(C(=O)O)c(C)n1Cc1ccc(F)cc1 (stereo not given)	.	.	.	.	-2%[59 µM]	10%
CN(C)CCOc1ccc2ccccc2c1	-1	-4%	-4%	-26%	11µM*	-10%
CC1CCCCN1c1cc2c(cc1F)c(=O)c(S(=O)(=O)c1ccccc1)cn2Cc1ccccc1 (stereo not given)	.	.	.	.	5%[59 µM]	8%
O=C(O)CC(CC(=O)Nc1nncs1)c1ccccc1 (stereo not given)	1	2%	-8%	21%	-3%[12.7 µM]	5%
CCOC(=O)c1c(C)[nH]c(C)c1S(=O)(=O)N1CCCC(C(=O)NCc2cccc(C)c2)C1 (stereo not given)	.	.	.	.	5%[59 µM]	2%
Cc1cccc2sc(NNC(=O)c3cc(-c4cccs4)nc4ccccc34)nc12	-1	-1%	3%	?	32µM*	-17%
Cc1cc(C)c(Cn2c(CCNC(=O)c3ccco3)nc3ccccc32)c(C)c1	.	.	.	.	-11%[59 µM]	-3%
Cc1ccc(C(=O)Nc2ccc3oc(-c4cc(Br)ccc4Cl)nc3c2)cc1	.	.	.	.	-27%[59 µM]	-12%
C/C(=N/NS(=O)(=O)c1ccc(C)cc1)c1c(O)c2ccccc2oc1=O	-3	0%	-6%	11%	50µM*	-4%
COC(=O)NC1CCC(NC(=O)OC)CC1 (stereo not given)	1	-1%	27µM*	4%	-5%	-12%
CC(=O)c1[nH]c(C)c(C(=O)NCc2ccc(Cl)cc2)c1C	.	.	.	.	3%[59 µM]	3%
O=C1C2ON(c3ccc(Cl)cc3)C(c3ccco3)C2C(=O)N1c1ccccc1 (stereo not given)	1	-1%	-9%	32µM*	40%[59 µM]	?
Cc1c(Cl)cccc1NC(=O)c1cc(-c2cccs2)on1	.	.	.	.	11%[59 µM]	0%
Cc1nn(-c2ccccc2)c2c1C(c1ccc(Br)s1)C(C#N)=C(N)O2 (stereo not given)	-3	0%	?	-12%	16µM*	-27%
CCOc1ccc(NC(=O)CC2C(=O)N(c3ccc(C)cc3)C(=O)N2Cc2ccc(OC)cc2)cc1 (stereo not given)	.	.	.	.	-34%[59 µM]	-5%
COc1cccc(C2C=C(Nc3ccccc3)C(=O)N2c2ccccc2)c1 (stereo not given)	-2	-5%	-10%	63µM*	45µM*	-29%
Cc1cc(N)c2cc(NC(=O)/C=C/c3ccccc3Cl)ccc2n1	0	1%	-5%	25µM*	25µM*	43%
COC(=O)c1ccc(N)cc1O	0	0%	-13%	11%	1%[59 µM]	3%
CCOC(=O)c1c(C)[nH]c(C)c1C(=O)CSc1nnc(-c2ccncc2)n1Cc1ccccc1	1	2%	-1%	3%	56µM*	11%
CCCN1CCN(C(=S)NCc2ccc(Cl)cc2)CC1	0	1%	-8%	8%	.	-2%
Cc1[nH][nH]c(=O)c1C(c1ccc(Cl)cc1)c1c(C)[nH][nH]c1=O	-6	1%	30µM*	17%	-2%	-7%
SMILES	CCT modulator	Mm-Cpn inhibitor	PLK1 PBD inh	Sfp PPTase inh	G9a inh	VDR inhibitor
CC(=O)n1cc(N(C(=O)CCl)c2ccc([N+](=O)[O-])cc2)c2ccccc21	2	-3%	-24%	11%	50µM*	22µM*
O=C1CCCN1CCC1CCN(C2CC(=O)N(Cc3ccc(N4CCCC4=O)cc3)C2=O)CC1 (stereo not given)	2	0%	-4%	9%	?	9%
CC(O)c1cccc(N=Cc2ccc3ccccc3c2O)c1 (stereo not given)	2	-2%	?	5%	1.8µM*	12%
Cc1ccc(NC(=O)Cn2c(=O)n(-c3ccc(C)cc3)c(=O)c3c2cnn3C)cc1	.	.	.	.	-6%[59 µM]	-6%
O=C(C1CCC(Cn2c(=O)c3sccc3n(Cc3cccc(F)c3)c2=O)CC1)N1CCOCC1 (stereo not given)	.	.	.	.	5%[59 µM]	1%
O=C(NCc1ccco1)c1cccnc1Cl	-1	-3%	2%	-5%	?	-1%
O=C(C1CCN(S(=O)(=O)c2cccc3nonc23)CC1)N1CCN(c2ccc(F)cc2)CC1	.	.	.	.	-33%[59 µM]	8%
O=[N+]([O-])c1ccc(-c2cnc(SC(c3ccccc3)c3ccccc3)[nH]2)cc1	-2	-2%	-16%	39%	13µM*	-12%
O=C(CSC1=NS(=O)(=O)c2cc(Cl)ccc2N1)c1ccc(Cl)cc1	0	-15%	-6%	.	56µM*	-3%
CCCCOc1cccc(C2C(C(=O)c3ccc(C)o3)=C(O)C(=O)N2c2nnc(C)s2)c1 (stereo not given)	-3	-8%	?	50µM*	.	-10%
C=CCN(CC=C)CCOc1cccc2ccccc12	-2	-1%	2%	-16%	11µM*	-7%
CCCSc1nc(=O)c2c(n1C)NC(=O)CC2c1cccc(F)c1F (stereo not given)	.	.	.	.	7%[59 µM]	6%
COc1ccc(N(CC(=O)Nc2cc(C)ccc2C)S(=O)(=O)c2ccccc2[N+](=O)[O-])c(OC)c1	2	-3%	12µM*	-23%	.	-11%
CCc1nn2cc(C(=O)c3cc(Cl)ccc3O)cnc2c1-c1ccc(F)cc1	-1	-1%	0%	-5%	45µM*	4%
Cc1ccc(Nc2nc(N)nc(CN3CCN(Cc4ccc5c(c4)OCO5)CC3)n2)cc1Cl	-1	0%	-6%	3%	45µM*	3%
Cc1ccccc1NC(=O)COC(=O)CCc1ccccc1	0	3%	6µM*	9%	12%	-11%
O=C(Cn1cc(SCc2ccccc2Cl)c2ccccc21)N1CCCCCC1	.	.	.	.	-3%[59 µM]	14%
O=S1(=O)N=C(SCCO)c2ccccc21	-1	0%	-19%	12%	79µM*	4%
CCC(C)N(C(=O)COC(=O)c1ccc(N)c([N+](=O)[O-])c1)C1CCS(=O)(=O)C1 (stereo not given)	0	.	2%	.	.	.
CCN(CC)S(=O)(=O)c1cccc(C(=O)Nc2ccccc2C(=O)Nc2ccc(OC)cc2)c1	.	.	.	.	-22%[59 µM]	5%

Assay outcomes deposited in PubChem BioAssay by National Center for Advancing Translational Sciences (NCATS).
